Results reported in PubChem BioAssay (Tox21).
Results filed as inconclusive are left out. Calls of active or inactive are those of the source. Unless noted, calls follow the shape of the dose curve; as a rule, active = well fitted curve in the direction sought with a large enough effect in the repeat runs; inconclusive = weak or mixed curves; inactive = no such curve, though single readings can be large; an effect the other way counts as inactive or inconclusive. Positions of bridges follow the written chain, without caps; N, C: chain ends. Residues, ends and D or L forms follow the SMILES beside them.

What was measured:
[1] = qHTS assay to test for compound auto fluorescence at 535 nm (green) in HEK293 cells (AID 720680)
[2] = qHTS assay to test for compound auto fluorescence at 460 nm (blue) in HEK293 cell free culture (AID 720681)
Outline: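 Test compounds were pinned into cell-free culture medium (DMEM with 10% FBS) and fluorescence was read directly at Ex/Em 405/460 nm. Signals were expressed as fluorescence equivalents of triamterene, with DMSO vehicle as control.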

[3] = qHTS assay to test for compound auto fluorescence at 535 nm (green) in HEK293 cell free culture (AID 720682)
Outline: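 Intrinsic compound fluorescence is measured in culture medium containing 10% FBS, with excitation at 485 nm and detection at 535 nm, referenced to fluorescein.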

[4] = qHTS assay to test for compound auto fluorescence at 590 nm (red) in HEK293 cell free culture (AID 720683)
Outline: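 Tox21 10K library compounds were pinned into cell-free DMEM with 10% FBS and fluorescence was read at excitation 540 nm. Activity is expressed as Rose Bengal sodium equivalency.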

[5] = qHTS assay to test for compound auto fluorescence at 590 nm (red) in HepG2 cell free culture (AID 720684)
Outline: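 Readout: intrinsic compound fluorescence at 590 nm emission after 540 nm excitation, scaled to Rose Bengal sodium. Matrix was cell-free MEM with 10% FBS; DMSO vehicle wells served as control.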

[6] = qHTS assay to test for compound auto fluorescence at 460 nm (blue) in HepG2 cell free culture (AID 720685)
Outline: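 Cell-free plates of MEM plus 10% FBS received 23 nL compound or DMSO vehicle; blue-channel (405/460 nm) intensity scored against triamterene as reference fluorophore.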

[7] = qHTS assay to test for compound auto fluorescence at 535 nm (green) in HepG2 cell free culture (AID 720686)
[8] = qHTS assay to test for compound auto fluorescence at 460 nm (blue) in HepG2 cells (AID 720687)
Outline: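 Cells (2,000/well in MEM with 10% FBS) attached overnight at 37 C, then were exposed to compound or DMSO for 1 hr at 37 C, 5% CO2. Fluorescence read at Ex/Em 405/460 nm, expressed as triamterene-equivalent signal.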

[9] = molecular target: Glucocorticoid receptor (Homo sapiens) (UniProt P04150); test: qHTS assay to identify small molecule agonists of the glucocorticoid receptor (GR) signaling pathway (AID 720691; active = well fitted activation curve with a large enough effect in the signal ratio in the repeat runs, not every such curve was filed as active; the % refers to the signal ratio); conditions: GR-bla HeLa, beta-lactamase reporter ratio, 18 h; activation: at 62.4 µM (top of the series)
Sequence of Glucocorticoid receptor (Homo sapiens) (P04150 whole entry, looked up): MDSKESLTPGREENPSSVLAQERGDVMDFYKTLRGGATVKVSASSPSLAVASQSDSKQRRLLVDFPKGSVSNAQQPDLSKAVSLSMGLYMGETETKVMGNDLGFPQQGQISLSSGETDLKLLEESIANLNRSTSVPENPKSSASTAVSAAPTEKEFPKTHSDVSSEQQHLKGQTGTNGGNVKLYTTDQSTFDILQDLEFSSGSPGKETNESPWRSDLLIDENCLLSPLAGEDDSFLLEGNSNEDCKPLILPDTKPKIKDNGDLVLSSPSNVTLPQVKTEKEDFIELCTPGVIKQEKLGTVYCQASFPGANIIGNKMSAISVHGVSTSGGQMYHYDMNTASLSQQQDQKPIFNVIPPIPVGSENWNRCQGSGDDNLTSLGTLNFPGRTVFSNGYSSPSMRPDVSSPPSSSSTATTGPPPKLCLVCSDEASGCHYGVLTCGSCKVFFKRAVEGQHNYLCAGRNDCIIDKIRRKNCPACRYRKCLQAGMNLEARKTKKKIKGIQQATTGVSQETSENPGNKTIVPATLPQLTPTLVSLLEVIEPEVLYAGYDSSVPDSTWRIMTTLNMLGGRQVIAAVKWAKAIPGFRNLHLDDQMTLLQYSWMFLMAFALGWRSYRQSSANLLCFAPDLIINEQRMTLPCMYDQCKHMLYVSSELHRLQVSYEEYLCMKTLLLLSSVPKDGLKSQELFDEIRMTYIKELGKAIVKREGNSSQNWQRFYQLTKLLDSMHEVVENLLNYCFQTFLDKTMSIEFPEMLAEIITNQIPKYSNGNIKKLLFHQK
Outline: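 Steps: seed GR-bla HeLa cells, incubate 4 h at 37 C/5% CO2; pin-transfer DMSO-dissolved compounds; incubate 18 h at 37 C; add LiveBLAzer B/G FRET substrate; after 2 h at room temperature, measure fluorescence.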

[10] = molecular target: Glucocorticoid receptor (Homo sapiens) (UniProt P04150); test: qHTS assay to identify small molecule antagonists of the glucocorticoid receptor (GR) signaling pathway (AID 720692; active = well fitted inhibition curve with a large enough effect in the signal ratio in the repeat runs, not every such curve was filed as active; the % refers to the signal ratio; also: potency is read from the fitted curve at half-maximal effect)
Outline: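 Antagonism was scored as loss of dexamethasone-driven (5 nM final) reporter signal in HeLa cells bearing a glucocorticoid response element–beta-lactamase construct, after 18 h compound exposure at 37 C and 2 h FRET substrate loading.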

[11] = qHTS assay to identify small molecule antagonists of the glucocorticoid receptor (GR) signaling pathway - cell viability counter screen (AID 720693); also: nearly all actives have a fitted effect of over 55% in size
[12] = qHTS assay for identifying genotoxic compounds that show differential cytotoxicity against isogenic chicken DT40 cell lines with known DNA damage response pathways - wild type cell line (AID 743012); also: nearly all actives have a fitted effect of over 60% in size; also: potency is read from the fitted curve at half-maximal effect
Outline: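 Cytotoxicity in repair-proficient parental chicken DT40 cells serves as the comparator for Rad54/Ku70- and Rev3-deficient lines. Cells were exposed to compounds for 40 h at 37 C/5% CO2, and ATP-based luminescence (CellTiter-Glo) measured viability.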

[13] = qHTS assay for identifying genotoxic compounds that show differential cytotoxicity against isogenic chicken DT40 cell lines with known DNA damage response pathways - Rev3 mutant cell line (AID 743014); also: nearly all actives have a fitted effect of over 55% in size; also: potency is read from the fitted curve at half-maximal effect
[14] = qHTS assay for identifying genotoxic compounds that show differential cytotoxicity against isogenic chicken DT40 cell lines with known DNA damage response pathways - Rad54/Ku70 mutant cell line (AID 743015); also: nearly all actives have a fitted effect of over 60% in size; also: potency is read from the fitted curve at half-maximal effect
[15] = qHTS assay to identify small molecule antagonists of the androgen receptor (AR) signaling pathway - cell viability counter screen (AID 743033; also: nearly all actives have a fitted effect of over 45% in size)
[16] = molecular target: Androgen receptor (Homo sapiens) (UniProt P10275); test: qHTS assay to identify small molecule antagonists of the androgen receptor (AR) signaling pathway (AID 743035; active = well fitted inhibition curve with a large enough effect in the signal ratio in the repeat runs, not every such curve was filed as active; the % refers to the signal ratio; also: potency is read from the fitted curve at half-maximal effect)
Sequence of Androgen receptor (Homo sapiens) (P10275 whole entry, looked up): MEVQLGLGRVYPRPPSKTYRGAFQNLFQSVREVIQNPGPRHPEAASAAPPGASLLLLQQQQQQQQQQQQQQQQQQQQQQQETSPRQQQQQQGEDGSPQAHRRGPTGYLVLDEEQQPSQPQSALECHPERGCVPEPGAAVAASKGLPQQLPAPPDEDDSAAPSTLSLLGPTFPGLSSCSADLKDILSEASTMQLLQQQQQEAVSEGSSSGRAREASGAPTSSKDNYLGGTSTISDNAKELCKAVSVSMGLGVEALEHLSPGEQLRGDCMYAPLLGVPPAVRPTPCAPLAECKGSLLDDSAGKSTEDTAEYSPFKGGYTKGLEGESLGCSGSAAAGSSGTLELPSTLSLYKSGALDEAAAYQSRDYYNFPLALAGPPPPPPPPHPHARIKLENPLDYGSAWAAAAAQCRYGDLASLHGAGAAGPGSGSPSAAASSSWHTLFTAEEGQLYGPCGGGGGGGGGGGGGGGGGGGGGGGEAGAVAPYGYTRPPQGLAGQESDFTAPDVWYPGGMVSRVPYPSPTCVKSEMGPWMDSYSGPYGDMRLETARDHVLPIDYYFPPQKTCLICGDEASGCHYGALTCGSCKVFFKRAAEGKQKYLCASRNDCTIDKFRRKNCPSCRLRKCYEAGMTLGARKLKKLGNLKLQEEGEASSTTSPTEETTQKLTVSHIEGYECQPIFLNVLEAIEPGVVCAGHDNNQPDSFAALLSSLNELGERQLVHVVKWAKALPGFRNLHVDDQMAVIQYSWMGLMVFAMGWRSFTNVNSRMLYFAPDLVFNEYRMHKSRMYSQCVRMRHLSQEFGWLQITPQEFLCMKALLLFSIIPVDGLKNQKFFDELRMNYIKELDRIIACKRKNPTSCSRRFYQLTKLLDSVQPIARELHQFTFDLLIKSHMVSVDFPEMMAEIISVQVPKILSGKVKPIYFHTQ
Outline: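 Steps: seed AR-UAS-bla GripTite HEK293 cells, incubate 4 h at 37C; pin in test compound, then add agonist R1881; incubate 16 h at 37C; add LiveBLAzer B/G FRET substrate, 2 h at room temperature; read fluorescence.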

[17] = molecular target: Androgen receptor (Homo sapiens) (UniProt P10275); test: qHTS assay to identify small molecule agonists of the androgen receptor (AR) signaling pathway (AID 743036; active = well fitted activation curve with a large enough effect in the signal ratio in the repeat runs, with a control signal flat, not every such curve was filed as active; the % refers to the signal ratio)
Outline: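 Agonist activity was scored by beta-lactamase reporter fluorescence in stably transfected HEK293 cells exposed to compounds for 16 h at 37C and 5% CO2. Substrate loading took 2 h at room temperature.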

[18] = molecular target: Androgen receptor (Homo sapiens) (UniProt P10275); test: qHTS assay to identify small molecule agonists of the androgen receptor (AR) signaling pathway using the MDA cell line (AID 743040; also: nearly all actives have a fitted effect of over 20% in size)
Outline: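 Agonist activity is measured as luciferase luminescence in human MDA-kb2 cells whose MMTV reporter responds to both AR and GR. Compounds in DMSO incubate 16 h at 37C, 0% CO2, and ONE-Glo is read after 30 min.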

[19] = qHTS assay to identify small molecule antagonists of the androgen receptor (AR) signaling pathway using the MDA cell line - cell viability counter screen (AID 743041; also: nearly all actives have a fitted effect of over 45% in size)
Outline: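 qHTS viability read-out; MDA-kb2 AR-luc; R1881-stimulated; 16 h exposure at 37C, 0% CO2; CellTiter-Fluor, 30 min; fluorescence intensity.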

[20] = molecular target: Androgen receptor (Homo sapiens) (UniProt P10275); test: qHTS assay to identify small molecule antagonists of the androgen receptor (AR) signaling pathway using the MDA cell line (AID 743042; also: nearly all actives have a fitted effect of over 55% in size)
Outline: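 MDA-kb2 cells (human breast carcinoma, stably carrying an MMTV-luciferase reporter responsive to AR and GR) were plated at 3,000 cells/well and preincubated 5 hr at 37C, then given compound plus R1881 agonist for 16 h. ONE-Glo luminescence was read.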

Measured: Potency

O=C(OC[C@H]1O[C@](O)(COC(=O)c2cccnc2)[C@@H](OC(=O)c2cccnc2)[C@@H]1OC(=O)c1cccnc1)c1cccnc1
inactive: all assays above

CCC(CN)CC(C)CCNCC(O)CNCC(C)CC(CC)CN (stereo unspecified)
inactive: all assays above

CCOC(=O)[C@@H](N)CS
not listed: [16] | [17] | [18] | [19] | [20]
inactive: all other assays above

O=C1NCCN1c1ncc([N+](=O)[O-])s1
not listed: [16] | [17] | [18] | [20]
inactive: all other assays above

COC(=O)C1=C(C)NC(C)=C(C(=O)O[C@H]2CCN(Cc3ccccc3)C2)[C@H]1c1cccc([N+](=O)[O-])c1
active: [10] 23.9 µM | [12] 10.6 µM | [13] 18.8 µM | [14] 13.3 µM | [16] 26.8 µM
not listed: [19] | [20]
inactive: all other assays above

CC(=O)Oc1cccc(C(=O)O)c1OC(C)=O
not listed: [16] | [17] | [18] | [20]
inactive: all other assays above

CCOC(=O)CN[C@@H](C(=O)N1CC[C@H]1C(=O)NCc1ccc(/C(N)=N/O)cc1)C1CCCCC1
not listed: [16] | [17] | [18] | [20]
inactive: all other assays above

C[Se]CCC(N)C(=O)O (stereo unspecified)
not listed: [16] | [17] | [18] | [19] | [20]
inactive: all other assays above

NCCCC[C@H](N)C(=O)O
inactive: all assays above

COc1cc(C[C@@H]2NCCc3cc(O)c(O)cc32)cc(OC)c1OC
not listed: [16] | [17] | [18] | [20]
inactive: all other assays above

CN(C(=O)CO)c1c(I)c(C(=O)NCC(O)CO)c(I)c(C(=O)NCC(O)CO)c1I (stereo unspecified)
not listed: [16] | [17] | [18] | [20]
inactive: all other assays above

CC[C@H](CC[C@@H](C)[C@H]1CC[C@H]2[C@@H]3CC=C4C[C@@H](O)CC[C@]4(C)[C@H]3CC[C@]12C)C(C)C
not listed: [16] | [17] | [18] | [20]
inactive: all other assays above

CC(=O)N[C@@H]([C@@H](O)[C@H](O)[C@H](O)CO)[C@@H](O)CC(=O)C(=O)O
not listed: [16] | [17] | [18] | [20]
inactive: all other assays above

NCCCC[C@H](NC(=O)[C@@H]1CCCN1C(=O)[C@@H]1CSSC[C@H](NC(=O)CNC(=O)CNC(=O)CN)C(=O)N[C@@H](Cc2ccc(O)cc2)C(=O)N[C@@H](Cc2ccccc2)C(=O)N[C@@H](CCC(N)=O)C(=O)N[C@@H](CC(N)=O)C(=O)N1)C(=O)NCC(N)=O (H-GGGCYFQNCPKG-NH2; disulfide 4-9)
not listed: [16] | [17] | [18] | [20]
inactive: all other assays above

CC(C)(S)[C@@H](N)C(=O)O
not listed: [16] | [17] | [18] | [20]
inactive: all other assays above

CC(C)CN(C[C@@H](OP(=O)(O)O)[C@H](Cc1ccccc1)NC(=O)O[C@H]1CCOC1)S(=O)(=O)c1ccc(N)cc1
not listed: [16] | [17] | [18] | [20]
inactive: all other assays above

CC(C)(C)NC[C@H](O)COc1ccccc1C1CCCC1
active: [12] 6.39 µM | [13] 10.1 µM | [14] 10.1 µM
not listed: [16] | [17] | [18] | [20]
inactive: all other assays above

CC1(C)S[C@@H]2[C@H](NC(=O)Cc3ccccc3)C(=O)N2[C@H]1C(=O)O
not listed: [16] | [17] | [18] | [20]
inactive: all other assays above

CCCCCCCCCCCCCCCC(=O)O[C@@H]1[C@@H](O)[C@@H](O)[C@@H]([C@H](NC(=O)[C@@H]2C[C@@H](CCC)CN2C)[C@H](C)Cl)O[C@@H]1SC
not listed: [16] | [17] | [18] | [20]
inactive: all other assays above

CN=C(NC)NCc1ccccc1
not listed: [16] | [17] | [18] | [20]
inactive: all other assays above

CCOC(=O)[C@H](CCc1ccccc1)N[C@H]1CCCN2CCC[C@@H](C(=O)O)N2C1=O
not listed: [16] | [17] | [18] | [20]
inactive: all other assays above

O=C(Cn1c(=O)sc2ccc(Cl)cc21)N1CCN(CCO)CC1
not listed: [16] | [17] | [18] | [20]
inactive: all other assays above

CC(=O)Nc1c(I)c(C(=O)O)c(I)c(N(C)C(C)=O)c1I
not listed: [16] | [17] | [18] | [20]
inactive: all other assays above

CC(=O)N=c1sc(S(N)(=O)=O)nn1C
not listed: [16] | [17] | [18] | [20]
inactive: all other assays above

CCCCCCCCCCCC(=O)OC[C@@H](O)C1OC[C@H](O)[C@H]1O (stereo partly specified)
not listed: [16] | [17] | [18] | [20]
inactive: all other assays above

CCC(C)[C@@H](N)C(=O)O (stereo partly specified)
not listed: [16] | [17] | [18] | [20]
inactive: all other assays above

CCCC(=O)Nc1ncnc2c1ncn2[C@@H]1O[C@@H]2COP(=O)(O)O[C@H]2[C@H]1OC(=O)CCC
not listed: [16] | [17] | [18] | [20]
inactive: all other assays above

O=C(O)c1ccc(OCCn2ccnc2)cc1
not listed: [16] | [17] | [18] | [20]
inactive: all other assays above

CO[C@H]1O[C@@H]2O[C@@]3(C)CC[C@H]4[C@H](C)CC[C@@H]([C@H]1C)[C@@]24OO3
active: [12] 1.19 µM | [13] 1.68 µM | [14] 0.668 µM
not listed: [16] | [17] | [18] | [20]
inactive: all other assays above
